TrxR1 substrate = is turned over as a substrate by rat TrxR1; O89049; purified TrxR1 substrate turnover, NADPH consumption readout; Potency, µM (doses to about 114 µM), inactives show at the top dose activity change, negative = substrate turnover; actives 0.01% (n = 390,000); note: nearly all actives have a fitted effect of over 50% in size
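Rat TrxR1, dispensed at 90 nM, was prereduced with 400 uM NADPH (final) for 5 min at ~22 deg C, then incubated with compound 15 min before 400 uM selenite. A first-read NADPH fluorescence drop versus no-compound background flagged substrates.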
GCN5L2 inh = GCN5L2 (KAT2A) acetyltransferase inhibition. GCN5L2 HAT assay, ThioGlo1 CoA-SH fluorescence. Potency, µM (doses to about 58.9 µM), without a hit: at the top dose activity change, negative = inhibition, usual class: inhibitors. actives 0.21% (n = 390,000)
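GCN5L2 (20 nM) in 50mM HEPES pH 7.5, 0.1mM EDTA, 0.01% Tween-20 preincubated 15 min with compounds at room temperature. Reaction started with H3(1-25) 75uM, acetyl-CoA 70uM, ThioGlo1 50uM; CoA-thiol fluorescence (Ex340/Em540) read at 0 and 20 min.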
TrxR1 inh = rat TrxR1 inhibition; recombinant rTrxR1, NADPH fluorescence consumption, selenite substrate; Potency, µM (doses to about 114 µM), without a hit: top-dose activity change, negative = inhibition, usual class: inhibitors; actives 1% (n = 390,000); note: nearly all actives have a fitted effect of over 65% in size
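Rat TrxR1 (90 nM in the dispensed reagent) was pre-reduced with 400 uM NADPH for 5 min at room temperature, then incubated with compound for 15 min. After 400 uM selenite was added, NADPH fluorescence (Ex 340/Em 450 nm) was followed for 8 min.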
Sfp PPTase inh = inhibitors of Bacillus subtilis Sfp phosphopantetheinyl transferase | Biochemical Sfp PPTase activity, qHTS | Q9F4F7 | Potency, µM, for inactives: largest response in the series, negative = inhibition, most hits filed as inhibitors | AID 1490 | actives 3.5% (n = 310,000);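 note: the enzyme is Sfp with the accession as filed and its product quenches rhodamine fluorescence; 0% = enzyme reaction without inhibitor and -100% = no enzyme wells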
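Fluorescence-quenching assay: 15 nM Sfp-PPTase preincubated 15 min at room temperature with compound, then 5 uM rhodamine-CoA and 12.5 uM BHQ-2-labelled YbbR peptide added. Fluorescence (ex 525/em 598 nm) read at start and after 30 min; difference gives rate.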
GLS inhibitor = inhibitors of human glutaminase (GLS); Potency, µM (highest dose often 45.5 µM), for inactives: at the highest dose activity change, negative = inhibition, hits mostly inhibitors; AID 624170; actives 0.21% (n = 410,000); GLS enzymatic activity, qHTS titration
Target sequence (O94925 whole entry, looked up): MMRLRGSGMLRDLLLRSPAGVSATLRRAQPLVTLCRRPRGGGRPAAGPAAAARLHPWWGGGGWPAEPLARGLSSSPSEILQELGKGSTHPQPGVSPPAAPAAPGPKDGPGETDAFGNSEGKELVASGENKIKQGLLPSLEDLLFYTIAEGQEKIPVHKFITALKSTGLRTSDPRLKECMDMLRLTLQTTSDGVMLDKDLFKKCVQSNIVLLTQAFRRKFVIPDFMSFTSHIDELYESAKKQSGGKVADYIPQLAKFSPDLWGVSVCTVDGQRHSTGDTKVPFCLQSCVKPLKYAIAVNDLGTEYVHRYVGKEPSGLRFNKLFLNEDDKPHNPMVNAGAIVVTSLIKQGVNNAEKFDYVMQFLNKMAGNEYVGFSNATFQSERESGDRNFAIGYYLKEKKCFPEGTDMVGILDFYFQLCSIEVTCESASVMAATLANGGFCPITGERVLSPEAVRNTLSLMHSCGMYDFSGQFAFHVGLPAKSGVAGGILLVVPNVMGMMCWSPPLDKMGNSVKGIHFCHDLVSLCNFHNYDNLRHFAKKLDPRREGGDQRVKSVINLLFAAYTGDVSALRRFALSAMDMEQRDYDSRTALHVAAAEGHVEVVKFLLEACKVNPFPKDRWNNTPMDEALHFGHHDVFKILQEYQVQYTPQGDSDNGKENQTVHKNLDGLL
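Two-point fluorescence kinetic (t0, 30 min RT) for hKGA; glutamate detected via glutamate oxidase–HRP–Amplex Red. Substrate: 1 mM L-glutamine solution; buffer 45 mM KH2PO4, pH 8.2.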
VDR inh = blocks the human vitamin D receptor | P11473 | VDR-SRC2-3 peptide fluorescence polarization, 2 h | Potency, µM, for inactives: max response, negative = inhibition, actives largely listed as inhibitors | actives 0.93% (n = 400,000) | AID 504847
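Reagent solutions, kept cold and dark, are dispensed first; compounds are then pinned in at 23 nl, plates briefly spun, and incubated 2 h at ambient temperature. Inhibition of VDR–SRC2-3 peptide binding is read by fluorescence polarization.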
* = called active by the depositor; ? = inconclusive; nt = not tested or not shown; [ ] = dose if it differs, or a comment. Most compounds without a hit are left out; they make up all but 3.8% or so of the library. Calls come from the whole dose curve; as a rule, active = well fitted curve in the direction sought with a large enough effect; inconclusive = small, poorly fitted or top-dose-only effect, or another doubt; inactive = no such curve, though single readings can be large; an effect the other way counts as inactive or inconclusive. Unless noted, % is set by controls: 0 for no effect and ±100 for the full control effect; potency is the fitted concentration of half-maximal effect.

SMILES	TrxR1 substrate	GCN5L2 inh	TrxR1 inh	Sfp PPTase inh	GLS inhibitor	VDR inh
O=C(CN1CCc2ccccc2C1)N1CCN(S(=O)(=O)c2ccccc2)CC1	5%	-3%	10%	17%	13%	-12%
COc1ccc2cc(C(c3nnnn3Cc3ccc(F)cc3)N3CCCCCC3)c(=O)[nH]c2c1 (configuration not stated)	2%	?	?	18µM*	-8%	-21%
Cc1ccc2ccc(C(Nc3ccccn3)c3ccccc3)c(O)c2n1 (configuration not stated)	0%	-11%	?	11%	35%	?
CCn1c(SCC(=O)NCc2ccco2)nnc1-c1ccncc1	nt	0%	nt	11%	nt	nt
CCN1C(=NCCOC)N[C@@H](CCc2ccccc2)[C@H](C(=O)OC)[C@H]1C	2%[57.1 µM]	2%	-13%[57.1 µM]	19%	-9%	-9%
CC(C)N1C(=O)S/C(=C\c2ccc(-c3ccc(Cl)c(C(=O)O)c3)o2)C1=O	3%	-23%	-18%	-28%	?	?
O=C(CCC(=O)N/N=C/c1ccc(Br)s1)NCc1ccccc1	1%	0%	4%	12%	4%	-20%
O=C(CCN1C(=O)/C(=C/c2ccccc2)SC1=S)NC1CCS(=O)(=O)C1 (configuration not stated)	-1%	-12%	13%	7%	-2%	-15%
Cc1ccc(NC(=O)c2cccc(NC(=O)/C=C/c3ccco3)c2)cc1C	-6%	6%	20µM*	2%	9%	13%
CCOc1ccc(NC(=S)Nc2ccc3nsnc3c2)cc1	-28%	-19%	?	?	0%	79µM*
Cc1ccc(C(=O)Oc2ccc(C(=O)COC(=O)C3CC(=O)N(Cc4ccco4)C3)cc2)cc1 (configuration not stated)	11%[57.1 µM]	-18%	-15%[57.1 µM]	?	0%	-16%
O=C(COC(=O)c1ccc2c(c1)OCO2)NC1CCS(=O)(=O)C1 (configuration not stated)	11%	-1%	79µM*	1%	-4%	-4%
Clc1ccc(-c2nc3ccccn3c2Nc2ccc3c(c2)OCCO3)s1	2%	-9%	?	nt	15%	-15%
c1ncc(-c2ccoc2)c(NC2CC2)n1	nt	?	nt	79µM*	nt	50µM*
COc1ccc2cc(C(=O)C3CCCN(Cc4cnc(C)s4)C3)ccc2c1 (configuration not stated)	97%	-16%	11%[57.1 µM]	-14%	-17%	0%
COc1ccc(-n2cnnc2SC(C)c2nc3sc(C)c(C)c3c(=O)[nH]2)cc1 (configuration not stated)	nt	-5%	nt	89µM*	nt	nt
O=C(O)CCc1ccc(-c2ccccc2)o1	3%[57.1 µM]	?	?	-80%	8%	20µM*
O=C(CN1C(=O)/C(=C/c2ccco2)SC1=S)NC1CCS(=O)(=O)C1 (configuration not stated)	-6%	-14%	?	25µM*	?	-12%
N#C/C(=C\c1coc2ccc(O)cc2c1=O)C(=O)Nc1nc2ccccc2s1	-3%	?	14µM*	-29%	-28%	?
CC1CCN(Cc2nc(Cl)c3c4c(sc3n2)CCC4)CC1	1%	0%	32µM*	8%	-3%	-16%
Cc1ccccc1NC(=O)C(=O)NCCCN1CCOCC1	-7%[57.1 µM]	0%	-6%[57.1 µM]	15%	-7%	-10%
O=C(Nc1ccccc1)N(O)c1ccc(Cl)cc1	-10%	-3%	-12%	-71%	5%	28µM*
COc1ccc(C2NC(C(=O)O)Cc3c2[nH]c2ccccc32)cc1OC (configuration not stated)	10%[57.1 µM]	-2%	-22%[57.1 µM]	-15%	36%	5%
Cc1nn2cc(-c3ccccc3)nc2[nH]c1=O	89%	?	-14%	-2%	-4%	-9%
O=C1NN(c2ccccc2)C(=O)/C1=C\c1ccc(-c2cc([N+](=O)[O-])ccc2O)o1	-17%	-16%	?	79µM*	-19%	-2%
Cc1ccccc1-c1cn(-c2ccccc2)c(=S)[nH]1	14%	-2%	-15%	?	11µM*	-8%
O=C(COC(=O)c1ccc(Cl)cc1[N+](=O)[O-])NC(=O)c1ccccc1	0%	-1%	6%	11%	8%	-13%

Bioassay records deposited in PubChem BioAssay by National Center for Advancing Translational Sciences (NCATS).
